Lassa entry = Lassa virus entry inhibition; Lassa virus pseudotyped entry inhibition, cell-based qHTS; Potency, µM (series often up to 49.2 µM), without a hit: at the top dose activity change, negative = inhibition, usual class: inhibitors; actives 4.1% (n = 18,000)
Marburg entry = blocks Marburg virus binding or cell entry | AID 720532 | actives 6.5% (n = 18,000) | Marburg virus pseudotype entry/binding inhibition, cell-based | Potency, µM (titrated, usually from 49.2 µM), without a hit: top-dose activity change, negative = inhibition, usual class: inhibitors
The depositor's hits bear a star; ? = inconclusive; . = not tested or not shown; ! = not active in a repeat; [ ] = another dose, or the depositor's remark. Only some compounds are listed: those with a hit (about 7.1% of all), similar ones and a draw of the others. The call rests on the fitted dose curve; tested in HEK293 cells. On the % scale 0 is the no-effect control and ±100 the full control effect; potency means the concentration at half of the fitted maximal effect.

SMILES | Lassa entry | Marburg entry
COc1cc2c(cc1OC)[C@H](C)N(CC1C(=O)O[C@@H]3C[C@@]4(C)CCC[C@H](C)[C@@]45OC5[C@H]13)CC2 (some centres undefined) | -31.6% | 12.6µM*
NCc1ccc(-c2nc(-c3ccc(Cl)c(O)c3)c(-c3ccncc3)[nH]2)cc1 | 20.4% | ?
O=C(C=Cc1ccc2c(c1)OCO2)c1ccc(F)cc1 | 3.1%[8.59 µM] | -9.4%[8.59 µM]
Nc1nc(Cl)nc2c1ncn2[C@@H]1O[C@H](CO)[C@@H](O)[C@H]1O | 31.6µM*! | ?
O=C(NC1CCN(Cc2ccccc2)CC1)c1ccc(I)cc1 | -3.6% | 5.5%
CN1CCN(c2ccc(Nc3c4ccccc4nc4ccccc34)cc2)CC1 | ? | 2µM*
O=C1C(SCCO)=C(SCCO)C(=O)c2ccccc21 | 8.91µM* | 3.55µM*
C=Cc1c(C)c2cc3nc(cc4[nH]c(cc5nc(cc1[nH]2)C(C)=C5CCC(=O)OC)c(CCC(=O)O)c4C)[C@@]1(C)C3=CC=C(C(=O)OC)[C@H]1C(=O)OC | 7.2%[17.8 µM] | 12.7%
C=C(C)[C@H]1CC[C@]2(C(=O)O)CC[C@]3(C)[C@@H](CC[C@H]4[C@@]5(C)CC[C@@H](O)C(C)(C)[C@@H]5CC[C@@]43C)[C@H]12 | -0.5%[17.8 µM] | -4.0%[17.8 µM]
COc1cc(C)c(NC(=O)CN(C)C)cc1Nc1nc(Nc2cccc(F)c2C(N)=O)c2cc[nH]c2n1 | ? | 0.791µM*
Cc1c(C(=O)N2CC3CCC2C3)sc2ncnc(NCCc3ccccn3)c12 (centres undefined) | ? | -7.6%
Cc1cc(=O)c2c(O)c3c(O)cc(=O)c4c3c3c(cc(O)c1c23)C(C)(C)C=4O | 6.31µM* | 6.31µM*
CCC(C(=O)O)c1ccccc1 (centres undefined) | -0.9% | -14.3%
O=[S+]1([O-])C[C@@H](N2CC[C@@H](O)C2)[C@@H](COCc2ccccc2)N1 | 5.6% | 23.2%
O=S1(=O)N[C@H](Cc2ccccc2)COc2cccc(N3CCCCC3)c21 | 10.8% | -20.9%
OCCCNc1nccc(-c2c(-c3ccc(F)cc3)nn3cc(C(F)(F)F)ccc23)n1 | -38.8% | ?
Fc1ccccc1-c1nc(-c2ccccc2)oc1NCc1ccccc1 | -31.6%[8.59 µM] | 0.7%[8.59 µM]
CC(O)C(C)OC(=O)[C@@H]1C[C@@H]2c3cccc4c3c(cn4C(C)C)C[C@H]2N(C)C1 (some centres undefined) | ? | 12.6%
COc1ccc2cc1Oc1ccc(cc1)C[C@H]1c3c(cc4c(c3Oc3cc5c(cc3OC)CCN(C)[C@@H]5C2)OCO4)CCN1C | ? | 1.78µM*
COc1cc(OC)c2c(-c3cccc(-c4ccc(CO)cc4)c3)cc(=O)oc2c1 | ? | 1µM*
Cc1ccc(C(=O)N(Cc2cc3cccc(C)c3nc2N2CCC(O)CC2)C2CC2)cc1 | -26.4% | ?
CN1CCN(c2nc3cc(C(F)(F)F)ccc3n3cccc23)CC1 | -22.0% | 28.2µM*!
COc1cc2oc(=O)c3c4c(cc5ccc(c1CCN(C)C)c2c53)OCO4 | -6.3% | ?
CC/C(=C(/CC)c1ccc(O)cc1)c1ccc(O)cc1 | 3.55µM* | ?
COC(=O)[C@@H]1CC[C@H](C)[C@@H](c2ccc(C)cc2)N1C(=O)c1ccc(C=NO[C@@H](C)c2cn([C@H](CO)Cc3ccccc3)nn2)cc1 | . | 4.7%[8.59 µM]
SMILES | Lassa entry | Marburg entry
CC(=O)C1=C(C)C[C@@]2(CC1)C(=O)[C@H](Cc1ccccc1)N(Cc1ccccc1)S2(=O)=O | 7.5% | -17.4%
CC(C)C[C@@H](CC(=O)N[C@@H](CCC(=O)O)CC(=O)O)NC(=O)[C@@H]1CCCC[C@H]1NC(=O)C[C@H](CCCN)NC(=O)C[C@H](CO)NC(=O)[C@@H]1CNCC[C@H]1N | 7.3% | -8.7%
CCN(CC)CCOC(=O)C1(c2ccccc2)CCCC1 | -25.5% | -31.3%
COc1ccc(/C=C/C(=O)O)cc1OC | 35.0% | 11.3%
C=CC[C@@H]1C=C[C@@H](ON=C2[C@H]3CCn4c(=O)n(-c5ccccc5)c(=O)n4[C@@H]3[C@H](O)[C@@H]3O[C@H]23)[C@@H](CO)O1 | -5.2%[8.59 µM] | -21.9%[8.59 µM]
C[C@@H]1CCN(C(=O)[C@H](CCCN=C(N)N)NS(=O)(=O)c2cccc3c2NC[C@H](C)C3)[C@@H](C(=O)O)C1 | -9.9% | 16.9%
CCc1nc2cc(C(=O)N3CCC[C@H]3CO)cc(NC(=O)c3ccccc3OC)c2n1C | 0.1% | 0.2%
COCCCC/C(=N\OCCN)c1ccc(C(F)(F)F)cc1 | -17.1% | 14.1µM*
O=C(Nc1cccc(C(=O)Nc2cc(C(=O)Nc3ccc([S+](=O)([O-])[O-])c4cc([S+](=O)([O-])[O-])cc(SOOO)c34)ccc2F)c1)Nc1cccc(C(=O)Nc2cc(C(=O)Nc3ccc([S+](=O)([O-])[O-])c4cc([S+](=O)([O-])[O-])cc([S+](=O)([O-])[O-])c34)ccc2F)c1 | -7.5% | ?
c1ccc(C(NCCNC(c2ccccc2)c2ccccc2)c2ccccc2)cc1 | 12.6µM* | 7.08µM*
Cc1ncc2c(c1CNC(=O)c1ccc3c(c1)OCO3)CCN(C(=O)c1cn3ccccc3n1)C2 | ? | -5.8%
COc1ccc(-c2cc(-c3cn[nH]c3-c3ccccn3)ccn2)cc1 | 92.8% | 38.9%
CCC1(C2CCN(Cc3cccc4ccccc34)CC2)NC(=O)N(Cc2ccc3c(c2)OCO3)C1=O (centres undefined) | -29.7% | ?
CS/C(N)=C(C#N)/C(C#N)=C(\N)SC | 3.1% | 11.3%
Cc1nn(C)c(Cl)c1CN1CCOc2ccc(CN3CCC(Oc4cccnc4)CC3)cc2C1 | -3.6% | ?
Cc1nc(NCc2c(C)nn(C)c2Cl)sc1-c1ccn(CC2COc3ccccc3O2)n1 (centres undefined) | -23.6% | 11.6%
O=c1[nH]c(=O)n([C@@H]2O[C@H](CO)[C@@H](O)[C@H]2O)cc1F | 10µM* | ?
NC1(C(=O)O)CC(C(=O)O)C1 (centres undefined) | 1.8% | 29.6%
CCCN1CCC=C(c2ccc(Nc3nc(Nc4ccccc4C(N)=O)c4cc[nH]c4n3)c(C)c2)C1 | -1.5% | ?
C#CCCCON=C1C[C@@H](O)[C@@H](O)[C@@H]2[C@H]3C(=O)N([C@@H](C)c4ccccc4)C(=O)[C@@H]3CC[C@H]12 | 8.6%[8.59 µM] | ?
Cc1cccc(CNC(=O)c2c3n(c(C)cc2=O)-c2ccccc2SC(c2sccc2C)C3)n1 (centres undefined) | -12.7% | ?
CN1CCN(C2Cc3ccccc3Sc3ccc(Cl)cc32)CC1 (centres undefined) | ? | 12.6µM*
Nc1nc(N)c(N=O)c(OCC2CCCCC2)n1 | -4.5% | 11.2µM*
COc1cc(OC)c2ccc(=O)oc2c1C(CCN1CCOCC1)c1ccc(N(C)C)cc1 (centres undefined) | 6.1% | -11.1%
Cc1cccc2c(Nc3ccc4c(c3)OCO4)nc(CN3CCC(N4CCCCC4)CC3)nc12 | 22.4µM* | 10µM*
